Results from the supplement of paper PMC6555819.

Assays:
Experiment in all cases: PBM binding z-score (relative to random genomic background probes); higher = stronger binding; sequences stand for … in GC…GCGATTGACAGCGTAGAATGAAGG
[1] = test system: PPARg:RXRa IVT, anti-PPARg (NR concentration 270 nM, RXRa partner concentration 90 nM)
Method in brief: (§1)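 Probes were double-stranded and carried 34-nt variable regions with direct-repeat seeds, single-nucleotide variants, half-site ablations and random human genomic background sequences, printed on custom Agilent 4×180K protein-binding microarrays. Arrays were incubated 1 h with ligand-free nuclear receptor dimers in PBS pH 7.4, 2% milk, 0.02% Triton X-100, 1 mM DTT, 0.2 mg/mL BSA and 0.4 mg/ml salmon testes DNA. Antibodies against each partner (one per run) detected binding, and scanned fluorescence was regression-normalized. Binding z-scores use the random background probes as reference.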

[2] = test system: PPARg DBDmut:RXRa IVT, anti-PPARg (DBD mutation: PPARg1 K132A/R137A, NR concentration 270 nM, RXRa partner concentration 90 nM)
Method in brief: as §1

[3] = test system: PPARg DBDmut IVT, anti-PPARg (DBD mutation: PPARg1 K132A/R137A, NR concentration 270 nM)
Method in brief: as §1

[4] = test system: PPARg homodimer (NR concentration 180 nM)
Method in brief: as §1

[5] = test system: PXR:RXRa (NR concentration 270 nM, RXRa partner concentration 90 nM)
Method in brief: as §1

[6] = test system: PXR homodimer (NR concentration 270 nM)
Method in brief: as §1

[7] = test system: RARa:RXR (NR concentration 270 nM, RXRa partner concentration 90 nM)
Method in brief: as §1

[8] = test system: RARa homodimer (NR concentration 270 nM)
Method in brief: as §1

[9] = test system: RARb:RXRa (NR concentration 270 nM, RXRa partner concentration 90 nM)
Method in brief: as §1

[10] = test system: RARb homodimer (NR concentration 270 nM)
Method in brief: as §1

| Sequence | PBM binding z-score [1] | PBM binding z-score [2] | PBM binding z-score [3] | PBM binding z-score [4] | PBM binding z-score [5] | PBM binding z-score [6] | PBM binding z-score [7] | PBM binding z-score [8] | PBM binding z-score [9] | PBM binding z-score [10] |
| --- | --- | --- | --- | --- | --- | --- | --- | --- | --- | --- |
| ATCGAAAGGTCGACCAGGTGAGTATACACCGTTT | 2.15 | 0.944 | 0.642 | 1.28 | 2.8 | 0.258 | 3.62 | 0.621 | 3.98 | 2.97 |
| ACTCGGTGGACAAAGGTCAGAGCTACGCCAGTGA | 3.04 | -0.478 | -0.742 | 2 | 3.37 | -0.0874 | 4.02 | 0.366 | 3.96 | 4.06 |
| ACGCGGAGGACAAAGGTCAGAGCTACGCCAGTGA | 3.08 | -0.183 | -0.911 | 2.67 | 3.88 | 0.273 | 5.05 | 0.759 | 4.48 | 4.11 |
| AATACAGGGTCATCTTAGGCCAGAGTACGCACAG | 3.86 | 1.51 | 0.721 | 2.17 | 5.05 | 1 | 4.73 | 0.742 | 4.22 | 3.87 |
| CCTACTGGGCCAAAGAGGTCATTGATGCCGATAA | 4.34 | -0.355 | -0.682 | 1.81 | 4.81 | 4.26 | 4.39 | 0.256 | 3.07 | 3.65 |
| TATACAAGGTCAAAGGCCAGAGTACGAATGTCGA | 5.15 | 1.68 | 2.18 | 2.34 | 4.53 | 0.743 | 5.37 | 0.491 | 5.27 | 4.35 |
| CGTCCGAGGTCATAGGAGGTCAGTGAAGACAGAT | 4.71 | 1.87 | 0.417 | 5.49 | 7.21 | 6.7 | 6.7 | 2.36 | 5.36 | 5.04 |
| CAGCATAGGTCAGGGCCAGTATAGGAGGAACGTT | 1.1 | -0.177 | -0.223 | 1.42 | 1.36 | 0.189 | 2.17 | 0.463 | 3.89 | 3.19 |
| CGAACAAGGTCATTGACAGGACAGTGAATAGTAA | 4.81 | 1.05 | 0.903 | 2.11 | 4.12 | 1.79 | 4.28 | 1.42 | 5 | 3.92 |
| TCTGCTAGGTCAACGATGGTCAGTTAATCTGCTA | 4.08 | 0.247 | 0.848 | 1.07 | 1.88 | -0.482 | 2.17 | -0.966 | 4.04 | 3.26 |
| AGAATGAGGTCACCAAAGATCAGGGAAACGCTTG | 7.35 | 1.62 | 0.808 | 3.69 | 5.47 | 1.12 | 5.82 | 1.69 | 5.43 | 4.08 |
| GCTAGTTGGTCAGTAAAATGTCACACACCGGTCG | 0.672 | 0.0763 | -0.339 | 1.21 | -0.0576 | 0.0723 | 0.0348 | 0.262 | 0.995 | 1.43 |
| CGTCCAAGGTCAAGGTCAATGAAAGAGACTCGAA | 5.34 | 2.6 | 2.44 | 4.82 | 5.3 | 1.41 | 5.88 | 3.2 | 5.75 | 4.92 |
